ELG1 repair inh – blocks ELG1-dependent DNA repair in HEK293T cells; HEK293T ELG1-luciferase reporter, luminescence, 16 h; DNA damage induced by 5-fluorouridine; Potency, µM (highest dose often 46.1 µM), inactives show at the highest dose activity change, negative = inhibition, most hits filed as inhibitors; 330,000 compounds, 2.3% hits; note: % is set by controls: 0 for no effect and ±100 for the full control effect; nearly all actives have a fitted effect of over 55% in size
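Luminescence from the luciferase reporter, measured 30 min after ONE-Glo reagent at room temperature, was the read-out. Beforehand, 2,000 cells per well were exposed for 16 hr at 37 °C to 5-fluorouridine together with compound or vehicle.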
p53 reactivator – re-activators of mutant p53; AID 504706; 320,000 compounds, 0.063% hits; Potency, µM (top dose mostly 92.2 µM), without a hit: at the highest dose activity change, positive = activation, most hits filed as activators; H1299 p53-A138V BP100-luciferase reporter, luminescence, 24 h; note: % of control where 0% means no effect; nearly all actives have a fitted effect of over 45% in size
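H1299 (p53-null), stable ts p53-A138V + BP100-Luc; 1000 cells/well, Opti-MEM/10% FBS; cpd 4 pt, 1:5; 24 h, 37 deg C, 5% CO2; detection reagent 10 min RT; luminescence.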
SW480 rerep – DNA re-replication induction in SW480 cells. 340,000 compounds, 1.8% hits. Potency, µM (highest dose often 46.1 µM), without a hit: at the highest dose re-replication activation, hits mostly activators. AID 624297. SW480 DNA re-replication, Hoechst DNA content imaging, 48 h; note: % of control where 0% means no effect; nearly all actives have a fitted effect of over 55% in size
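First, 250 cells per well were seeded. Next, compound or vehicle (23 nL) was pinned in, plates sat 48 hr at 37 C. Finally Hoechst was added for 40 min before fluorescence scanning.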
AT treatment – candidate therapy for ataxia-telangiectasia; 320,000 compounds, 0.19% hits; F2112 A-T fibroblasts, KAP-1 phosphorylation AlphaLISA; neocarzinostatin DNA damage 30 min before lysis; Potency, µM (series often up to 57.5 µM), for the others: top-dose activation, actives largely listed as activators; AID 485349; note: % of control where 0% means no effect; nearly all actives have a fitted effect of over 45% in size
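hTERT-immortalized A-T patient fibroblasts (F2112), 500 cells/well in OPTI-MEM, 1% FBS, got compounds for 60 min, then NCS for 30 min at 37C. Lysates were then assayed for phospho-KAP-1 by AlphaLISA (anti-pKAP1 donor, anti-KAP1 acceptor beads), 6 hr at 25C.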
ELG1 genotoxic – induces genotoxicity in HEK293T cells with luciferase-tagged ELG1; Potency, µM (doses to about 46 µM), inactives show at the top dose activity change, positive = activation, usual class: activators; HEK293T ELG1-luciferase reporter, luminescence, 16 h; AID 504466; 330,000 compounds, 1.3% hits; note: % of control where 0% means no effect; nearly all actives have a fitted effect of over 60% in size
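Quantitative HTS format in 1536-well plates. HEK293T ELG1-luciferase reporter cells receive test compound and are incubated 16 hr at 37 °C, 5% CO2; ONE-Glo added, 30 min room temperature, then luminescence read.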
MCF10A rereplic – induces DNA re-replication in MCF 10a normal breast cells. MCF 10A DNA re-replication, Hoechst nuclear intensity, 48 h. Potency, µM (doses to about 46.1 µM), inactives show at the highest dose activity, positive = re-replication, hits mostly activators. 350,000 compounds, 2.9% hits. AID 624296; note: % of control where 0% means no effect; nearly all actives have a fitted effect of over 50% in size
* = called active by the depositor; [ ] = dose if it differs, or a comment. Shown are actives, neighbours in structure and some others; about 7.1% of the full set was active somewhere. Calls come from the whole dose curve; as a rule, active = well fitted curve in the direction sought with a large enough effect; inconclusive = small, poorly fitted or top-dose-only effect, or another doubt; inactive = no such curve, though single readings can be large; an effect the other way counts as inactive or inconclusive. Potency is the fitted concentration of half-maximal effect.

Results for O=C(c1ccc(Cn2c(=O)[nH]c3ccccc3c2=O)cc1)N1CCN(c2ccc(F)cc2)CC1 ?
ELG1 repair inh: 18µM*; p53 reactivator: -16%; SW480 rerep: 0%; AT treatment: 3%; ELG1 genotoxic: 2%; MCF10A rereplic: 1%

How did Cc1c(C(=O)Nc2cccnc2Cl)oc2ccccc12 do in these assays?
ELG1 repair inh: inconclusive; p53 reactivator: inconclusive; SW480 rerep: 0%; AT treatment: -1%; ELG1 genotoxic: inconclusive; MCF10A rereplic: 9%

How did CCN1C(=O)c2cccc3c(S(=O)(=O)N4CCNCC4)ccc1c23 do in these assays?
ELG1 repair inh: inconclusive; p53 reactivator: -7%; SW480 rerep: 6.5µM*; AT treatment: 6%; ELG1 genotoxic: inconclusive; MCF10A rereplic: inconclusive

What do the screens show for `N#C/C(=C/c1ccc(-c2ccc([N+](=O)[O-])cc2)o1)c1nnc(N2CCOCC2)n1-c1ccccc1`?
SW480 rerep: 1%; MCF10A rereplic: -18%

What do the screens show for `C[C@@]12C(=O)N(Cc3ccccc3)CC(=O)N1[C@H](/C=C/c1ccccc1)[C@@H]1C(=O)N(c3ccccc3)C(=O)[C@@H]12`?
ELG1 repair inh: inconclusive; SW480 rerep: -7%; AT treatment: 4%; ELG1 genotoxic: 2%; MCF10A rereplic: inconclusive

How did O=C1CCCC(=O)N1c1ccc(O)cc1 do in these assays?
ELG1 repair inh: 10%; p53 reactivator: 1%; SW480 rerep: -5%; AT treatment: 5%; ELG1 genotoxic: 2%; MCF10A rereplic: -1%

What do the screens show for `O=C(O)c1ccc(OCc2cn3ccccc3n2)cc1`?
ELG1 repair inh: inconclusive; p53 reactivator: 9%; SW480 rerep: 7%; AT treatment: 8%; ELG1 genotoxic: 9%; MCF10A rereplic: 18%

What do the screens show for `Cn1cc(S(=O)(=O)Nc2ccc(OC(F)(F)F)cc2)c(=O)n(C)c1=O`?
ELG1 repair inh: 0%; p53 reactivator: -1%; SW480 rerep: -2%; AT treatment: 13µM*; ELG1 genotoxic: -2%; MCF10A rereplic: 4%

Results for C=CCc1c(C)nc(SC)nc1Nc1ccc(C(C)=O)cc1 ?
ELG1 repair inh: 7.3µM*; p53 reactivator: inconclusive; SW480 rerep: -5%; AT treatment: 4%; ELG1 genotoxic: 0%; MCF10A rereplic: 12%

What do the screens show for `CCCC[C@]12Cc3cc(C#N)ccc3C(O1)c1c(cc(C)n(Cc3ccccc3)c1=O)O2`?
AT treatment: -7%[11.5 µM]

What do the screens show for `O=C(Nc1ccc2ccccc2c1)c1ccccc1O`?
ELG1 repair inh: inconclusive; p53 reactivator: 37%; SW480 rerep: 23%; AT treatment: 1%; ELG1 genotoxic: 0.23µM*; MCF10A rereplic: inconclusive

How did CCC[C@@H](CN1CCC[C@H]1CN1C(N)=NC[C@@H]1Cc1ccccc1)N1C[C@@H]([C@H](C)CC)N(CCCC2CCCC2)C1=N do in these assays?
ELG1 repair inh: inconclusive; p53 reactivator: -1%; SW480 rerep: inconclusive; AT treatment: -13%; ELG1 genotoxic: -7%; MCF10A rereplic: 18µM*

How did c1ccc(-c2cc(-c3nn4c(-c5ccco5)nnc4s3)c3ccccc3n2)cc1 do in these assays?
ELG1 repair inh: 21µM*; p53 reactivator: 7%; SW480 rerep: inconclusive; AT treatment: -3%; ELG1 genotoxic: -18%; MCF10A rereplic: 8%

Assay outcomes from PubChem.
